Laboratory results taken from PubChem BioAssay (EPA / NIEHS).
Values joined by “and” are separate entries in the source; they are usually repeats but may differ in a detail not shown here. Equal values may be shown once. Results filed as inconclusive are left out. Active and inactive are the calls of the source. The calls were made as follows: active = hit-call score of the fitted dose curve at least 0.9, where 1 is the maximum; inconclusive = response in the unintended direction; inactive = score below 0.9.

target: rat Thyrotropin Releasing Hormone Receptor (TRH), Trhr (gene 25570) (UniProt Q01717); assay: NVS_GPCR_rTRH: NovaScreen (NVS) G Protein-Coupled Receptor Assay for rat Thyrotropin Releasing Hormone Receptor (TRH) (AID 2283329);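 also: hit means lower bound tracer signal versus DMSO baseline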
Sequence (Q01717 whole entry, looked up): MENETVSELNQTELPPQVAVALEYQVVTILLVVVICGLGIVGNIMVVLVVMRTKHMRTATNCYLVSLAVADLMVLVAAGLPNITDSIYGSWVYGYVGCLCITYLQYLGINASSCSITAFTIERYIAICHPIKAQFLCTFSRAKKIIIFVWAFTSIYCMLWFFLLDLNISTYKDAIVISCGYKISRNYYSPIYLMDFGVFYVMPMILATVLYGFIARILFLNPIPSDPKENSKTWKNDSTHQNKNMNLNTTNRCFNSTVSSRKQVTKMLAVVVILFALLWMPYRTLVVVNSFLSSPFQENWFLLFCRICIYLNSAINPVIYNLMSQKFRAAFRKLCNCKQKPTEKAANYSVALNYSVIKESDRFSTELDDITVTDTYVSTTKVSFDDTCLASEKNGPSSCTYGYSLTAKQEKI
How it was run: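 Test compounds are screened at 25 uM in duplicate against radioligand binding in rat forebrain membranes, with active pairs followed up over a concentration range. Detection uses filter-based radiodetection after a 4 h exposure.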

Question: How did the outcome turn out when `Cc1ccc2ccccc2c1C` was run?
Answer: inactive

Question: For `O=C(OC1CCCCC1)c1ccccc1C(=O)OC1CCCCC1`, which outcome is on record?
Answer: inactive

Question: `C[C@H]1CCCC(=O)CCC/C=C/c2cc(O)cc(O)c2C(=O)O1` was tested. Which outcome did it give?
Answer: inactive

Question: `Clc1nc(Cl)nc(Cl)n1` was tested. Which outcome did it give?
Answer: inactive

Question: How did the outcome turn out when `COP(=O)(OC)O/C(=C\Cl)c1cc(Cl)c(Cl)cc1Cl` was run?
Answer: inactive

Question: For `C1CCC(NC2CCCCC2)CC1`, which outcome is on record?
Answer: inactive

Question: `Cc1ccccc1C(=O)Nc1cccc(OC(C)C)c1` was tested. Which outcome did it give?
Answer: inactive

target: human Peripheral-type Benzodiazepine Receptor (PBR), TSPO (gene 706) (UniProt P30536); assay: NVS_MP_hPBR: NovaScreen (NVS) Membrane Protein Assay for human Peripheral-type Benzodiazepine Receptor (PBR) (AID 2283331);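 also: hits reduce radioligand binding relative to DMSO baseline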
Sequence (P30536 whole entry, looked up): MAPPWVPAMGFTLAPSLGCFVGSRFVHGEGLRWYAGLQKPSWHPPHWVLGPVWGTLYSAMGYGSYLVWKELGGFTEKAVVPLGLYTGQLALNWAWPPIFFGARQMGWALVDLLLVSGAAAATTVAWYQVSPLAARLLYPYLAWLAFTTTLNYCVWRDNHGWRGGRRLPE
How it was run: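 Cell-free radioligand displacement, human colonic membranes, 1 h exposure. Filter radiodetection read-out. Single-concentration duplicates (25 uM), then concentration-response for actives; DMSO negative control.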

Question: How did the outcome turn out when `CC(C)CCCCCCOC(=O)c1ccccc1C(=O)OCCCCCCC(C)C` was run?
Answer: inactive

Question: How did the AC50 turn out when `COP(=S)(OC)Oc1ccc(S(=O)(=O)N(C)C)cc1` was run?
Answer: 5.32 µM (active)

Question: With `c1cc[c]([Hg][c]2ccccc2)cc1` as the compound, how does the AC50 read?
Answer: 0.372 µM (active)

Question: `O=C(OC1CCCCC1)c1ccccc1C(=O)OC1CCCCC1` was tested. Which AC50 did it give?
Answer: 3.21 µM (active) and 6.79 µM (active)

Question: With `CCC[CH2][Sn]([CH2]CCC)([CH2]CCC)[O]C(=O)c1ccccc1` as the compound, how does the AC50 read?
Answer: 5.59 µM (active)

Question: `COP(=S)(OC)Oc1c(Cl)cc(C)cc1Cl` was tested. Which AC50 did it give?
Answer: 9.23 µM (active)

Question: For `C[C@H]1CCCC(=O)CCC/C=C/c2cc(O)cc(O)c2C(=O)O1`, which AC50 is on record?
Answer: 1.66 µM (active)

Question: `O=C1C(Cl)=C(Cl)C(=O)c2ccccc21` was tested. Which AC50 did it give?
Answer: 7.47 µM (active)

Question: With `Clc1ccc(COC(Cn2ccnc2)c2ccc(Cl)cc2Cl)cc1` (stereo not given) as the compound, how does the AC50 read?
Answer: 1.09 µM (active)

Question: `COc1cc(-c2ccc(N)c(OC)c2)ccc1N` was tested. Which AC50 did it give?
Answer: 19.4 µM (active)

Question: `COP(=O)(OC)O/C(=C\Cl)c1cc(Cl)c(Cl)cc1Cl` was tested. Which AC50 did it give?
Answer: 0.401 µM (active)

Question: `Cc1ccccc1C(=O)Nc1cccc(OC(C)C)c1` was tested. Which AC50 did it give?
Answer: 1.12 µM (active)

Question: For `CCOC(=O)/C=C(C)/C=C/C[C@@H](C)CCCC(C)C`, which AC50 is on record?
Answer: 33.2 µM (active)
